Most compounds without a hit are left out; they make up all but 2.8% or so of the library.
GASC-1 inh = inhibitors of human GASC-1 (JMJD2C) demethylase. GST-JMJD2C(1-420) H3K9me3 demethylation, DELFIA europium. inhibition, % at 2.35 µM. 0.069% of 330,000 active;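 active = more than half of a compound's replicate wells show inhibition beyond 50%, single wells judged on their own value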;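 note: signal counts dimethyl H3K9 product captured on neutravidin plate; 0% = median of DMSO wells and 100% = 0.3 times that DMSO median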
PP5 inh = inhibitors of human protein phosphatase 5 (PP5). 0.18% of 320,000 active. purified PP5c, OMFP substrate fluorescence. inhibition, % at 6.7 µM. P53041;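 active = inhibition above the campaign's mean inhibition across all tested compounds plus 3 SD, cut at about 9.5% in these data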;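 note: 0% = DMSO only and 100% = 100 µM cantharidin control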
PG9 Ab binder = small molecules binding HIV-1 gp120 antibody PG9; TR-FRET gp120-PG9 antibody binding; AID 624416; inhibition, % at 6.7 µM; 0.43% of 360,000 active; in the data active = inhibition above about 8.5%
PP1 counter = counter-screen for PP5 inhibitors: inhibitors of human PP1-alpha; P62136; purified PP1alpha, OMFP fluorescence; inhibition, % at 6.7 µM; 0.9% of 320,000 active;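 active = inhibition above the mean inhibition of all tested compounds plus 3 SD, computed separately for each screening campaign, cut at about 15% in these data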
Target sequence (P62136 whole entry, looked up): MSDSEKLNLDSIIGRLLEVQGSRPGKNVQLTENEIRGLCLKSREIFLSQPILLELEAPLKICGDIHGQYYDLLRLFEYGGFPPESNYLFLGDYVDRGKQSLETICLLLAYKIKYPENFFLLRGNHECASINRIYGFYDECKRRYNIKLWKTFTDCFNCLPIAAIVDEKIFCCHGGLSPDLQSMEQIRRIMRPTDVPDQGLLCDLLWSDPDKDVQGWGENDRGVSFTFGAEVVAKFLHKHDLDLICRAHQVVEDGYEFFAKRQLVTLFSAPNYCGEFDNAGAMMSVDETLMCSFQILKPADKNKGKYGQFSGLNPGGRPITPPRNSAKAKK
Rev-erbA mod = Rev-erb alpha (human) modulation; P20393; Rev-erbα–FITC-DNA binding, fluorescence polarization, 90 min; activity, % at 10 µM; 0.79% of 370,000 active; AID 1259318;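 active = activity above about 14%, limit read from the data; passing the limit was not always enough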;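 note: 0% = DMSO wells with 35 nM protein and 100% = DMSO wells with 750 nM protein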
proKLK7 act = proKLK7 (human) activation, primary screen | P49862 | 0.9% of 370,000 active | purified proKLK7, EDANS-DABCYL substrate fluorescence; 100% is mature enzyme control, 0% vehicle | activation, % at 7 µM;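 active = activation above the mean of all tested compounds plus 3 SD, computed per campaign excluding outliers beyond control limits, cut at about 13% in these data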
Target sequence (P49862 whole entry, looked up): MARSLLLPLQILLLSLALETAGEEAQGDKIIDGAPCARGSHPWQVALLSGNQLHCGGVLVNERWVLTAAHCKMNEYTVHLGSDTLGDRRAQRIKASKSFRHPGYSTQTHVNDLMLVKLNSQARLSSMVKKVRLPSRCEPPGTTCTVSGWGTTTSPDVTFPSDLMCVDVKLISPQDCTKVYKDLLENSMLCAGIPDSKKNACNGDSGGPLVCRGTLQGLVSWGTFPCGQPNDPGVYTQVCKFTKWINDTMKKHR
PP1 inh confirm = confirmation of human PP1 phosphatase inhibitors | inhibition, % at 6.7 µM | shares compounds with PP1 counter | 52% of 1,900 active | purified PP1alpha, OMFP substrate fluorescence | AID 2358;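 active = mean PP1 inhibition above a set limit taken from the earlier primary screen, cut at about 15% in these data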
PP5 counter = PP5 phosphatase inhibition, counter-screen for PP1 inhibitors | shares compounds with PP1 counter | purified PP5c, OMFP fluorescence | inhibition, % at 6.7 µM | 4% of 1,900 active | AID 2360;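 active = mean PP5 inhibition over triplicate wells above about 9.5% taken from the earlier PP1 screen, limit read from the data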
The depositor's hits bear a star; ? = inconclusive; / = not tested or not shown.

SMILES	GASC-1 inh	PP5 inh	PG9 Ab binder	PP1 counter	Rev-erbA mod	proKLK7 act	PP1 inh confirm	PP5 counter
Cc1c(C)n(Cc2ccc(-c3ccccc3C(=O)O)cc2)c2ccc(C(=O)N[C@@H](C)c3ccc(Br)cc3)cc12	/	/	/	/	-3	1	/	/
COC(=O)C1CN(Cc2ccccc2)CCS(=O)(=O)N1Cc1cccc(Cl)c1 (stereo not drawn)	/	/	/	/	-3	-1	/	/
Cc1sc(-c2ccccn2)nc1OC(=O)c1ccc(Cl)cc1	-1	2	0	-1	3	0	/	/
O=C(O)CCN1C(=O)/C(=C\c2cccc(OCC(=O)Nc3ccc(Cl)cc3)c2)SC1=S	-6	5	1	24*	7	0	7	-3
O=C(CSc1nnc(Nc2ccccc2F)s1)NCc1ccco1	/	/	0	/	-13	0	/	/
N#Cc1ccccc1NC(=O)CSc1nnc(-c2ccncc2)o1	0	3	-1	33*	-5	0	-2	-2
CC1(C)CC(=O)c2cc(OCC(=O)N3CCN(c4ccccc4F)CC3)ccc2O1	11	2	-1	3	-8	10	/	/
COc1ccc2cc3c(N)nn(C(=O)Cc4c[nH]c5ccccc45)c3nc2c1	7	5	-1	19*	10	-32	17*	4
Cc1ccc2c(c1)N(CCCC(=O)N(C)Cc1ccc(F)cc1)C(=O)CO2	/	/	/	/	-5	0	/	/
Cc1ccccc1C(=O)n1ccc2ccc(-c3ccc4ccn(Cc5ccc(C#N)cc5)c4c3)cc21	/	/	/	/	20	-5	/	/
O=C(COC(=O)c1ccc2ccccc2n1)Nc1ncc(C(F)(F)F)cc1Cl	2	2	1	1	5	0	/	/
Cc1cccc(NC(=O)CNC(=O)COc2ccc(-c3ccc(C#N)cc3)cc2)c1C	6	5	4	20*	14	-1	18*	-1
CCCN1CCCCC(NC(=O)c2ccc(F)c(F)c2)C1=O (stereo not drawn)	/	/	-2	/	-3	0	/	/
CC(C)(C)OC(=O)NCc1cc(F)ccc1/C=C/S(=O)(=O)NCc1ccc(F)cc1	/	/	/	/	-8	0	/	/
CC1=C(C(=O)O)N2C(=O)[C@@H](NC(=O)[C@H](N)C3=CCC=CC3)[C@@H]2SC1	/	/	/	/	-2	/	/	/
Cc1ccc(NC(=O)CSc2nnc(-c3ccccc3F)n2-c2ccccc2)c(C)c1	/	/	/	/	-3	0	/	/
O=C(O)c1cc(-c2cccs2)nn1-c1cccc(Cl)c1	-13	-1	1	29*	2	0	27*	-6
O=C(Nc1ccc2oc(-c3cccnc3)nc2c1)c1ccc2c(c1)OCCO2	1	4	-10	30*	-32	0	14	-5
CC(C)CNC(=O)C1CCN(c2ccc(S(=O)(=O)N3CCOCC3)cc2Cl)CC1	?	0	0	28*	-3	0	-2	0
COc1ccc(N2CCN(CC(=O)c3ccccc3)CC2)cc1	1	1	-1	-3	-1	0	/	/
C/C=C\C=C/C(=O)Nc1cccc(C2=NOC3(C2)C[C@@H](C(N)=O)N(C(=O)/C=C/C=C\C)C3)c1 (stereo partly drawn)	8	4	/	31*	/	/	14	-1
COc1ccc(-c2coc3c(CN4CCCCC4)c(O)c(CN4CCCCC4)c(O)c3c2=O)cc1	-4	4	/	29*	/	/	-9	-8
COc1ccc(C[C@H]2CN3C(=NC[C@H]3Cc3ccccc3)N2CCNC(=O)c2ccc(C)c(Br)c2)cc1	-14	1	/	19*	/	/	-5	1
Nc1c(C(=O)Nc2nc3ccccc3s2)sc2nc(-c3cccs3)ccc12	1	1	/	31*	/	/	32*	-1
Cc1cc(C)nc(NC(=S)N2CCN(c3ncc(C(F)(F)F)cc3Cl)CC2)c1	/	/	/	/	0	/	/	/
SMILES	GASC-1 inh	PP5 inh	PG9 Ab binder	PP1 counter	Rev-erbA mod	proKLK7 act	PP1 inh confirm	PP5 counter
FC(F)(F)c1ccc(C2[C@H]3CN(Cc4cccnc4)[C@H](c4ccccc4)C34CC2(c2cccnc2)C4)cc1 (stereo partly drawn)	-6	5	1	19*	3	0	7	-1
CCOC(=O)/C(=C/C=C1\Sc2ccccc2N1CC)C(C)=O	-7	5	/	6	/	/	/	/
O=C(Oc1ccc2c(=O)c(Oc3ccc4ccccc4c3)coc2c1)c1cccnc1	4	1	-1	0	1	-2	/	/
Nc1nc(-c2ccccn2)nc(N)c1Cc1ccc(Cl)cc1Cl	25	2	0	34*	-1	0	47*	5
O=C(C(=O)N1CCN(S(=O)(=O)c2ccccc2)CC1)c1cccc(C(F)(F)F)c1	/	/	1	/	-5	0	/	/
CCOC(=O)N1CCN(S(=O)(=O)c2ccc(C(=O)Nc3nnc(CSC)o3)cc2)CC1	-6	-4	-2	18*	0	0	6	1
CCC(=O)N(c1ccc(C(=O)O)cc1)c1nc(-c2ccc(OC)cc2)c(C)s1	2	1	-2	0	-6	1	/	/
Cc1nn(-c2ccccc2)c2sc(C(=O)NNC(=O)COc3ccccc3)cc12	-1	1	2	23*	-3	0	22*	0
COC(=O)C1C(O)=C(C=NCc2ccccc2)C(=O)CC1(C)C (stereo not drawn)	5	-1	-2	-3	-6	0	/	/
NC(=O)[C@H](Cc1cc2ccccc2s1)NC(=O)[C@@H]1CC2(CC(c3cccc(NC(=O)[C@@H]4CCC(=O)N4)c3)=NO2)CN1C(=O)c1ccccc1 (stereo partly drawn)	0	0	0	1	-2	0	/	/
COc1ccc(C(C(=O)N(C)C2CCCC2)N(Cc2ccc(F)cc2)C(=O)c2ccc3ccccc3c2)cc1OC (stereo not drawn)	/	/	/	/	2	0	/	/
COc1ccc(/C=N/Nc2cc(C)nc3ccc(Br)cc23)cc1	7	3	-2	22*	-1	-2	-6	6
COc1ccc(C(=O)Nc2ccc(N3CCCC3)cc2)cc1	-11	5	-2	29*	-1	-1	-7	-5
Oc1ccc(/C=N/Nc2ccc(Cl)nn2)c(O)c1O	15	2	-3	18*	-33	0	38*	-6

Screens deposited in PubChem by several laboratories.
